Screens: PubChem, National Center for Advancing Translational Sciences (NCATS)
Compounds with a hit are over-represented: about 1.3% of the library has one in this group of screens.
TRPML1 agonist = activates the human TRPML1 channel. activation, % (test concentration not listed). TRPML1-expressing cells, Ca2+ dye fluorescence, FDSS. 410,000 tested, 0.12% active. Q9GZU1; in the data active = activation above about 50%; inconclusive = mostly about 30% to 49%; note: 0% is about no effect
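Agonist activity was taken from a 110 s kinetic Ca2+ dye read on the FDSS after pinning compounds onto TRPML1-DL cells. The cells were seeded at 1,500/well with Tet inducer, incubated about 16 h, then dye-loaded at room temperature.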
Vif-APOBEC3G blk = Vif-A3G binding inhibition; AID 602310; HeLa A3G-eYFP + Vif (tagged APOBEC3G with the HIV-1 protein that degrades it), YFP fluorescence, overnight; Q9HC16; Potency, µM (titrated, usually from 46.1 µM), without a hit: top-dose activity, negative = active, usual class: inhibitors; 410,000 tested, 0.076% active; note: potency is the fitted concentration of half-maximal effect; % is set by controls: 0 for no effect and ±100 for the full control effect; nearly all actives have a fitted effect of over 60% in size
Target sequence (Q9HC16 whole entry, looked up): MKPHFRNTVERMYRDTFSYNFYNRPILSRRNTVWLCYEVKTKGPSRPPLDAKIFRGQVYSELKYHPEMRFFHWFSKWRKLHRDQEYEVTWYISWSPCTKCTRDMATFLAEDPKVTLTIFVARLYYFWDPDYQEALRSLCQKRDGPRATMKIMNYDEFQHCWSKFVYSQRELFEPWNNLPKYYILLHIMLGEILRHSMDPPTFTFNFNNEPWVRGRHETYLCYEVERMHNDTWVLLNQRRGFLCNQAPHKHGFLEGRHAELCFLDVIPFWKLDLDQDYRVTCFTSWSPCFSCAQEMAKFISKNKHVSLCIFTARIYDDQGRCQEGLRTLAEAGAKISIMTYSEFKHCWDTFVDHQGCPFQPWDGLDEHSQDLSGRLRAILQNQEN
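Read-out is eYFP fluorescence (Ex 488/Em 500-530) from Vif-expressing HeLa A3G-eYFP cells; more signal means A3G escaped Vif-mediated degradation. Cells plated overnight, compound pinned in, incubated overnight at 37 deg C.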
ALOX12 inh = blocks human arachidonate 12S-lipoxygenase. Potency, µM (series often up to 108 µM), inactives show at the highest dose activity change, negative = inhibition, actives largely listed as inhibitors. 580,000 tested, 1.1% active. AID 1671190. purified 12hLO, xylenol orange hydroperoxide absorbance; note: potency is the fitted concentration of half-maximal effect; % is set by controls: 0 for no effect and ±100 for the full control effect
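Purified human 12hLO (150 nM final) in 25 mM Hepes, 0.01% Triton X-100, pH 7.0 was preincubated 15 min at room temperature with compound. Then 40 uM arachidonic acid was added, 30 min. Hydroperoxide was read by Fe-XO absorbance ratio 573/405 nm.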
Glioma ERSR ind = inducers of ER stress response in human glioma cells. U87-MG GRP78 promoter luciferase reporter, 16 h. Potency, µM, for inactives: at the highest dose activation, hits mostly activators. 420,000 tested, 0.02% active; note: potency is the fitted concentration of half-maximal effect; series mostly up to about 76 µM; % of control where 0% means no effect; nearly all actives have a fitted effect of over 35% in size
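Stably transfected U87-MG human glioma cells carrying a GRP78-based luminescent sensor were seeded at 1000 cells/well, pin-dosed with compounds and incubated 16 h. Luciferase reagent was then added, and end-point luminescence was read after 10 min at room temperature.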
Vif-APOBEC3F blk = Vif-A3F binding inhibition; HeLa A3F-eYFP + Vif (tagged APOBEC3F with the HIV-1 protein that degrades it), YFP fluorescence increase; Potency, µM (titrated, usually from 46.1 µM), without a hit: at the highest dose activity, negative = active; 390,000 tested, 0.2% active; note: potency is the fitted concentration of half-maximal effect; % of control where 0% means no effect; nearly all actives have a fitted effect of over 65% in size
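Fluorescence increase (Ex 488/Em 500-530) after overnight compound treatment at 37 deg C flags inhibition of Vif-driven A3F-eYFP loss in stable HeLa A3F-eYFP/Vif cells seeded overnight beforehand.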
TRPML1 blocker = human mucolipin-1 channel inhibition | TRPML1-inducible cells, Ca2+ dye fluorescence, FDSS; active compounds read low; inhibition of EC80 agonist-evoked calcium signal | activity change, negative = inhibition, % (test concentration not listed) | 390,000 tested, 0.02% active | AID 624415; in the data active = activity change below about -50%; inconclusive = between about -30% and that limit;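 note: stimulus is agonist 54-4 at its EC80 concentration; % is set by controls: 0 for no effect and ±100 for the full control effect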
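TRPML1-DL cells, Tet-induced overnight (~16 h, 37 °C) at 1,500 cells/well, were loaded with Ca8 no-wash dye plus quencher for 45-90 min at room temperature. Compounds were pinned during FDSS kinetic reading; agonist 54-4 at EC80 (4 uM final) then added.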
* hit, by the source's call; ? = inconclusive; · = no result shown; ! = not confirmed by another sample. Unless noted, calls come from the whole dose curve; as a rule, active = well fitted curve in the direction sought with a large enough effect; inconclusive = small, poorly fitted or top-dose-only effect, or another doubt; inactive = no such curve, though single readings can be large; an effect the other way counts as inactive or inconclusive.

SMILES | TRPML1 agonist | Vif-APOBEC3G blk | ALOX12 inh | Glioma ERSR ind | Vif-APOBEC3F blk | TRPML1 blocker
N#Cc1nc(-c2ccc(COc3ccccc3)o2)oc1NCc1ccccc1 | 0 | -6% | 2% | -1% | -15% | -16
O=c1cc(O)nc(SCc2ccccc2)n1-c1ccc(Cl)cc1 | 0 | -7% | 45µM* | 2% | 3% | 6
NS(=O)(=O)c1ccc(Nc2ccc([N+](=O)[O-])cc2[N+](=O)[O-])cc1 | · | · | -23% | · | · | ·
Cc1ccc(C(=O)C(C)OC(=O)C23CC4CC(CC(C4)C2)C3)cc1 (stereo not drawn) | · | · | -37% | · | · | ·
S=c1[nH]nc(COc2ccccc2)n1/N=C/c1ccccn1 | -1 | -5% | 1.6µM* | -2% | -1% | 3
CC[n+]1ccccc1/C=C1\Sc2ccc(C)cc2N1C | 1 | ? | 40µM* | 0% | 22µM* | 3
COc1ccc(C(=O)NC(C)CCc2ccccc2)cc1[N+](=O)[O-] (stereo not drawn) | -1 | 4% | -1% | -5% | -13% | -2
CCc1c(C)sc(NC(=S)Nc2cccnc2)c1C(=O)OC | -2 | -4% | -24% | -6% | 0% | -10
Nc1nc2c(s1)C(c1ccccc1Cl)CC(=O)N2 (stereo not drawn) | · | · | 20µM* | · | · | ·
COCCN1CCCN(C(=O)c2ccc(F)c(F)c2)c2ccccc21 | · | · | 45µM* | · | · | ·
CCN(Cc1ccccc1)c1ccc(/C=N/NC(=S)NC(C)C)cc1 | 1 | -6% | 45µM* | -6% | -7% | -2
CCONC(=O)NC(c1ccc(OC)cc1)C(C)C (stereo not drawn) | · | · | 18% | · | · | ·
COc1ccc(C2/C(=C(\O)c3ccc4c(c3)CC(C)O4)C(=O)C(=O)N2Cc2cccnc2)c(OC)c1 (stereo not drawn) | 0 | -1% | 11µM* | -2% | 7% | 4
Cc1ccc(C(=O)N(C)C2CCN(CCc3ccccn3)CC2)s1 | · | · | -17% | · | · | ·
Cc1cccc(-n2nnnc2SCc2nc(N)c3ccccc3n2)c1 | · | · | 2% | · | · | ·
CN(C)Cc1ccccc1-c1cc(Nc2ccccc2)ncn1 | · | · | -9% | -1% | · | ·
O=C(Nc1nc(-c2ccccn2)cs1)C1CCCC1 | 1 | -2% | 1% | 5% | 7.1µM* | 3
S=c1[nH]nc(Nc2ccc(Cl)cc2)s1 | 1 | 2% | ? | -5% | 1% | 27
Cc1ccccc1-c1cncnc1NCc1cccs1 | · | · | ? | -2% | · | ·
CNC(=O)[C@@H](C1CCCCC1)N1CCC[C@H]1C(=O)N1CCN(CCOC)CC1 | · | · | 16µM* | · | · | ·
Cc1cc(Cl)cc2sc(=S)[nH]c12 | 0 | -2% | 11µM* | 1% | -20% | 11
O=C(NCc1ccco1)C1CCN(c2nccn3nc(-c4ccc(F)cc4)cc23)CC1 | · | · | 32% | · | · | ·
CCC(c1cccs1)N1C(=O)[C@H]2CN(S(=O)(=O)c3ccccc3)C[C@H]2C1=O (stereo partly drawn) | · | · | 28% | · | · | ·
CC(=O)Nc1ccc(Sc2ncccc2C(=O)Nc2cc(Cl)cc(Cl)c2)cn1 | 12 | -5% | ? | -4% | -11% | 4
O=c1cc(CN2CCCCC2c2ccccn2)[nH]c2ccc(F)cc12 (stereo not drawn) | · | · | 7.9µM* | · | · | ·
SMILES | TRPML1 agonist | Vif-APOBEC3G blk | ALOX12 inh | Glioma ERSR ind | Vif-APOBEC3F blk | TRPML1 blocker
O=C(c1cccc(F)c1)N1CCC2(CC1)NC(=O)N(c1ccccc1Cl)N2 | · | · | 1.3µM* | · | · | ·
CCC(C)Nc1nc(-c2c[nH]c3ccccc23)cs1 (stereo not drawn) | 2 | -12% | 50µM* | -1% | ? | -3
Cc1ccc(S(=O)(=O)Nc2ccccc2N=Cc2ccc([N+](=O)[O-])cc2[N+](=O)[O-])cc1 | 3 | -28% | 25µM* | -3% | 8% | 7
C[C@H](CO)N1C[C@H](C)[C@@H](CN(C)S(=O)(=O)c2ccc(F)cc2)Oc2ncc(Br)cc2C1=O | · | · | -22% | · | · | ·
Cc1cc(/C=C(/C#N)c2ccccn2)c(C)n1C1CC1 | · | · | 11µM* | · | · | ·
CN1CCc2nc(SCc3ccc(Cl)cc3)c(C#N)c(-c3cccs3)c2C1 | 1 | -1% | 20µM* | -2% | ? | 21
